From PubChem BioAssay (EPA / NIEHS) come the findings set out here.

Assay [1] is described as follows: ACEA_ER_80hr: ACEA Biosciences xCELLigence Real-Time Cell Analysis on Estrogen Receptor Agonism for Proliferation (AID 2282667; active means hit-call score of the fitted dose curve at least 0.9, where 1 is the maximum). To be noted: T47D proliferation, impedance (xCELLigence), 80 h. The method in brief:
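Impedance readout (RT-CES) of T47D proliferation at 80 h post-dose; gain of signal vs DMSO baseline. Compounds: 8 conc, 1:4 serial, top 100 uM final, ≤0.5% DMSO; biological duplicate.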

Assay [2] in a line: APR_HepG2_CellCycleArrest_24hr: Apredica 24-hour HepG2 Assay for Cell Cycle Arrest (AID 2282905).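 Further: cell cycle arrest scored as ratio of 2N to 4N nuclear DNA content.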 To be noted: imaging, actives raise or lower the signal. The method in brief:
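Step one: dose HepG2 with test compounds, 0.39–200 uM, 0.5% DMSO, 24 hr. Step two: fix, permeabilize, stain nuclei with Hoechst 33342. Step three: image six fields per well at 20x, quantify DNA content, fit bidirectionally relative to DMSO.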

A short description of assay [3]: APR_HepG2_NuclearSize_24hr: Apredica 24-hour HepG2 Assay for Nuclear Size (AID 2282907). The conditions noted are these: high-content imaging, actives raise or lower the signal. Summed up: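 After fixation and permeabilization, 24-hr-treated HepG2 cells were stained with Hoechst 33342 and imaged on an ArrayScan (20x). Doses spanned 0.39–200 uM in duplicate. Nuclear diameter changes in either direction were fitted relative to 0.5% DMSO controls.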

Assay [4] can be described thus: APR_HepG2_CellLoss_24hr: Apredica 24-hour HepG2 Assay for Cell Loss (AID 2282908).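 On AC50: fit in both directions so a hit may be cell loss or gain.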 To be noted: high-content imaging. Summed up: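 Duplicate wells received compound at ten concentrations (0.39–200 uM; final DMSO 0.5% v/v). After fixation with formaldehyde, nuclei stained with Hoechst 33342 were imaged at 20x. Loss or gain of cell count was fitted relative to DMSO controls.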

Assay [5] can be described thus: APR_HepG2_MitoMembPot_24hr: Apredica 24-hour HepG2 Assay for Mitochondrial Membrane Potential (AID 2282911). The conditions noted are these: imaging, actives raise or lower the signal. The method in brief:
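HepG2, 24 hr dosing, 10 concentrations 0.39–200 uM, 0.5% DMSO final. Live-cell MitoTracker Red CMXRos 250 nM 30 min, then 3.7% formaldehyde fix. HCS fluorescence imaging, 20x; bidirectional fit vs DMSO baseline.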

The nature of assay [6]: APR_HepG2_MitoMass_24hr: Apredica 24-hour HepG2 Assay for Mitochondrial Mass (AID 2282912). The conditions noted are these: high-content imaging, actives raise or lower the signal. Summed up:
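Readout: fluorescence of MitoTracker Red CMXRos (250 nM, added 30 min pre-fixation) in fixed HepG2 cells imaged by HCS. Exposure lasted 24 hr at 0.39–200 uM; increases and decreases were both fitted relative to DMSO.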

Assay [7] can be described thus: APR_HepG2_p53Act_24hr: Apredica 24-hour HepG2 Assay for p53 Activation (AID 2282913).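 Further: p53 protein immunofluorescence averaged per cell in HepG2 with Hoechst nuclei.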 The conditions noted are these: high-content imaging, actives raise or lower the signal. The method in brief: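 Read-out: Cy5 immunofluorescence for p53 in fixed, permeabilized HepG2, imaged by HCS with Hoechst-defined nuclei. Dosing was 24 hr at 0.39–200 uM in 0.5% DMSO. Curves were fitted bidirectionally relative to DMSO.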

The nature of assay [8]: APR_HepG2_CellCycleArrest_72hr: Apredica 72-hour HepG2 Assay for Cell Cycle Arrest (AID 2282914). To be noted: high-content imaging, actives raise or lower the signal. The method in brief: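 HepG2, 72 hr exposure, 10-point 0.39–200 uM, duplicate, 0.5% DMSO final. Fix 3.7% formaldehyde 30 min RT, Triton X-100 0.5%, Hoechst 33342 2 ug/mL. ArrayScan 20x, six fields/well; DNA content per nucleus; bidirectional fit vs DMSO.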

A short description of assay [9]: APR_HepG2_MitoticArrest_24hr: Apredica 24-hour HepG2 Assay for Mitotic Arrest (AID 2282910). To be noted: high-content imaging, actives raise or lower the signal. The method in brief:
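High-content imaging of fixed HepG2 cells labeled with Hoechst 33342 and anti-phospho-histone H3, after 24 h treatment. Ten concentrations 0.39 to 200 uM in duplicate, final DMSO 0.5%; changes fitted both directions relative to DMSO.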

Records with an inconclusive call do not appear. Calls of active or inactive are those of the source. How the source made its calls, unless noted: active means hit-call score of the fitted dose curve at least 0.9, where 1 is the maximum; inactive means score below 0.9.

In the case of `COCCOC[C@H](CC1(C(=O)NC2CCC(C(=O)O)CC2)CCCC1)C(=O)Oc1ccc2c(c1)CCC2` (stereo partly specified), the result in [1], in assay [2], in assay [3], in assay [4], in assay [5] and in assay [6] was inactive. Besides, the result in [7] and in [8] was inactive.

For `O=C(OCCCCCOC(=O)c1ccccc1)c1ccccc1`, the call in assay [1], in assay [2], in [3], in [4], in assay [9] and in assay [5] was inactive. Also, in [7], the compound was called inactive. In addition, in assay [8], the AC50 (commonly the concentration at which the activity in the assay is half-maximal) is 103 µM (active).

Turning to `CCc1c(C(=O)NN2CCCCC2)nn(-c2ccc(Cl)cc2Cl)c1-c1ccc(Br)cc1`, the AC50 is 1.69 µM (active) in [1]; 27.9 µM (active) in assay [2]; 21.5 µM (active) in [4]; 47 µM (active) in [6]; 14.6 µM (active) in assay [8]. Moreover, the compound was called inactive in assay [3], in assay [5] and in assay [7].

On to `Cc1oc(-c2ccccc2)nc1CCOc1cccc2c1ccn2CCC(=O)O`, for which the compound was classed as inactive in assay [1], in assay [2], in assay [3], in assay [4], in assay [5] and in [6]. Moreover, the outcome in assay [7] and in [8] was inactive.

For `Cc1ccccc1Cl`, the outcome in assay [1], in assay [2], in assay [3], in assay [4], in assay [9] and in assay [5] was inactive. In addition, the compound was called inactive in assay [7] and in [8].

With `CCCCCCCCCCO`, in assay [1], the AC50 was 19.8 µM (active). The result in [2], in assay [3], in [4], in assay [9], in assay [5] and in assay [7] was inactive. In addition, the compound was called inactive in assay [8].

With `Cc1cccc(Nc2cc(Cl)nc(SCC(=O)O)n2)c1C`, the compound was called inactive in assay [1], in [2], in [3], in assay [4], in assay [5] and in [6]. Further, the compound was classed as inactive in assay [7] and in assay [8].

On to `COc1ccc(C)cc1N`, for which the compound was classed as inactive in assay [1], in assay [2], in assay [3], in assay [4], in [5] and in assay [7]. For the same compound, the result in [8] was inactive.

In the case of `CC(=O)Oc1ccccc1C(=O)O`, the compound was called inactive in assay [1], in [2], in [3], in assay [4], in assay [9] and in [5]. The compound was classed as inactive in assay [7] and in [8].

In the case of `Cc1cc(NC(=O)C(=O)O)cc(C)c1Oc1ccc(O)c2c1CCC2`, the outcome in assay [1], in [2], in assay [3], in [4], in [9] and in assay [5] was inactive. For the same compound, the call in assay [7] and in [8] was inactive.

As for `CC(C)c1ccc(C(=O)N=C(N)N)cc1S(C)(=O)=O`, the result in assay [1], in assay [2], in assay [3], in assay [4], in assay [5] and in assay [7] was inactive. In assay [8], the compound was called inactive.

`Nc1ccccc1N`: the call in assay [1], in [3], in assay [5] and in assay [6] was inactive. Also, the AC50 in assay [2] is 15.8 µM (active); in assay [4], 12.9 µM (active); in assay [7], 32.3 µM (active); in [8], 5.63 µM (active).

For `CCCc1cc(=O)[nH]c(=S)[nH]1`, the AC50 in assay [1] is 0.747 µM (active). Moreover, the outcome in [2], in assay [3], in assay [4], in assay [5], in assay [7] and in assay [8] was inactive.

As to `CCCCCC(=O)O`, the compound was called inactive in [1], in [2], in assay [3], in [4], in assay [9] and in assay [5]. Besides, the call in assay [7] and in assay [8] was inactive.

For `COc1cc(S(=O)(=O)O)c(C)cc1N=Nc1c(O)ccc2cc(S(=O)(=O)O)ccc12`, the compound was called inactive in assay [1], in assay [2], in [3], in assay [4], in [6] and in [7]. Also, the compound was called inactive in assay [8]. Besides, the AC50 in [5] is 100 µM (active).

With `CN[C@H]1CC[C@@H](c2ccc(Cl)c(Cl)c2)c2ccc(S(N)(=O)=O)cc21`, the compound was classed as inactive in assay [1], in [2], in assay [3], in assay [5], in assay [7] and in assay [8]. Besides, the AC50 in assay [4] was 15.1 µM (active).

Take `Cc1c(C(=O)O)c(O)cc2c1C(=O)c1c(O)c([C@@H]3O[C@H](CO)[C@@H](O)[C@H](O)[C@H]3O)c(O)c(O)c1C2=O`: the call in assay [1], in [2], in assay [3], in assay [4], in [9] and in assay [5] was inactive. Also, the outcome in assay [7] and in assay [8] was inactive.

Consider `CC(C)(C)c1cc(O)c(C(C)(C)C)cc1O`, for which the call in [1], in assay [2], in assay [3] and in assay [5] was inactive. For the same compound, the half-maximal activity concentration (AC50) in [4] is 53.6 µM (active); in assay [6], 82.8 µM (active); in [7] it was 79.8 µM (active); in assay [8] it was 51.3 µM (active).

For `CCCCCCCC=O`, the outcome in assay [1], in assay [2], in [3], in assay [4], in [9] and in [5] was inactive. For the same compound, the compound was called inactive in assay [7] and in assay [8].

Regarding `COC(=O)c1ccc(O)cc1`, the outcome in assay [1], in assay [2], in [3], in [4], in assay [9] and in assay [5] was inactive. For the same compound, the result in [7] and in assay [8] was inactive.

Take `CCCCCCCCCCCCCCCC`: the compound was classed as inactive in assay [1], in [2], in [3], in assay [4], in [9] and in assay [5]. Also, the call in assay [7] and in assay [8] was inactive.

As for `CN1CCN(Cc2cc(-c3ccc4[nH]c(=O)oc4c3)co2)[C@@H](c2ccc(F)cc2)C1`, the outcome in assay [1], in assay [2], in assay [3] and in assay [5] was inactive. In addition, the AC50 in assay [4] is 89.7 µM (active); in [9] it was 42.1 µM (active); in assay [7], 65.2 µM (active); in assay [8], 83.5 µM (active).

For `COc1ccc(S(=O)(=O)N2C(=O)[C@@](c3ccccc3OC)(N3C[C@H](O)C[C@H]3C(=O)N(C)C)c3cc(Cl)ccc32)c(OC)c1`, the outcome in [1], in [5] and in assay [8] was inactive. In addition, the AC50 in [2] is 86.2 µM (active); in [3], 93.2 µM (active); in [4], 92.4 µM (active); in assay [7], 68.6 µM (active).

With `CC1(C)NC(=O)NC1=O`, the compound was called inactive in [1], in assay [2], in assay [3], in assay [4], in [5] and in [7]. Also, in assay [8], the compound was called inactive.
